The values below come from article PMC5540273 (PLoS ONE, 2017).
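Note: KINOMEscan kinase panel screen.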

This test relates to CSNK2A1. As to conditions: concentration: 1 μM, replicates: in singlicate; n = 1.
Turning to `CN(C)S(=O)(=O)c1cc(-c2ccc3nccc(-c4cccc(S(N)(=O)=O)c4)c3c2)cnc1N` [GSK1669921], the “%Inh” value was determined as 11%. `CCS(=O)(=O)c1ccc(OC)c(Nc2nccc(-c3c(-c4cccc(NC(=O)c5c(F)cccc5F)c4)nn4ncccc34)n2)c1` [GSK326180]: the “%Inh” value is on record as 0%. `COc1cc(Nc2nccc(N3CCC(NC(=O)c4cc5ccccc5s4)C3)n2)cc(OC)c1OC` (centres unmarked) [GSK1379760]: the “%Inh” value is listed as 27%.

Consider `Cc1ccc(F)c(C(=O)Nc2cccc(-c3nn4ccccc4c3-c3ccnc(Nc4cccc(F)c4)n3)c2)c1F` [GSK361061], for which the “%Inh” value is 20%.

As for `Clc1ccc(-c2nn3ncccc3c2-c2ccnc(Nc3ccc4c(c3)OCCO4)n2)cc1` [GW829116], the “%Inh” value worked out at 0%. With `CCCCc1nn2ncccc2c1-c1ccnc(Nc2ccc(N3CCN(C)CC3)cc2)n1` [GW684941], the “%Inh” value was found to be 0%. Turning to `CCn1c(-c2nonc2N)nc2c(C#CC(C)(C)O)ncc(OCCCCN)c21.O=C(O)C(F)(F)F.O=C(O)C(F)(F)F` [GSK507274], the “%Inh” value came out at 0%.

For the compound `O=C(NC1CCN(c2ccnc(Nc3ccc(F)cc3)n2)C1)c1cc2ccccc2s1` (centres unmarked) [GSK1379716], the “%Inh” value stood at 0%.

With `COc1cc2c(cc1OCCN1CCNCC1)ncc1c3ccc(C#N)cc3[nH]c21`, the “%Inh” value came to 63%. The figure for `COc1cc(Nc2nccc(N3CCC(NC(=O)Nc4cccc(C(C)=O)c4)C3)n2)cc(OC)c1OC` (centres unmarked) [GSK1379753] is 13%; for `O=C(Nc1cccc(-c2nn3ccccc3c2-c2ccnc(Nc3cccc(C(F)(F)F)c3)n2)c1)c1c(F)cccc1F` [GSK292658] it is 7%.
